{"source": "the supplement of paper PMC10849652", "note": "About 7,900 targets were measured; listed, in parts, are those with a hit and a random draw of the rest. About 0.6% of all pairs of compound and target were hits. Unmarked numbers belong to inactive results.", "data": [{"compound": "C1COCCN1CCN2C3=CC=CC=C3N=C2NC(=O)C4=CC(=CC=C4)[N+](=O)[O-] [IRAK-1-4 Inhibitor I]", "assay": "log2 fold change, soluble protein after heating vs DMSO (PISA); higher = thermal stabilisation; K562 cells, 10 uM, 30 min; active = over 0.2 and 3.5 SD of the protein, either way, in both replicates (recomputed)", "outline": "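K562 cells at 2×10^6 cells/mL were given 10 μM compound for 30 min. Aliquots then went through 3 min of heating across 48°C-58°C, were pooled, and were extracted in PBS with 0.5% NP-40 at 4°C, and the supernatant after 21,000xg for 90 min was quantified by TMTpro 16plex LC-MS/MS with channel sums equalised. Thermal stability relative to control samples, from duplicates, is given as log2 fold change.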", "values": [{"target": "STK38 (UniProt Q15208)", "log2 fold change": 0.004}, {"target": "TBC1D24 (UniProt Q9ULP9)", "log2 fold change": -0.025}, {"target": "SMARCA4 (UniProt P51532)", "log2 fold change": -0.155}, {"target": "TAOK3 (UniProt Q9H2K8)", "log2 fold change": 0.007}, {"target": "SP100 isoform 4 (UniProt P23497)", "log2 fold change": 0.006}, {"target": "SLC35B4 (UniProt Q969S0)", "log2 fold change": 0.092}, {"target": "TBRG4 (UniProt Q969Z0)", "log2 fold change": -0.031}, {"target": "SPTBN4 (UniProt Q9H254)", "log2 fold change": -0.008}, {"target": "TGFBI (UniProt Q15582)", "sequence (Q15582 whole entry, looked up)": "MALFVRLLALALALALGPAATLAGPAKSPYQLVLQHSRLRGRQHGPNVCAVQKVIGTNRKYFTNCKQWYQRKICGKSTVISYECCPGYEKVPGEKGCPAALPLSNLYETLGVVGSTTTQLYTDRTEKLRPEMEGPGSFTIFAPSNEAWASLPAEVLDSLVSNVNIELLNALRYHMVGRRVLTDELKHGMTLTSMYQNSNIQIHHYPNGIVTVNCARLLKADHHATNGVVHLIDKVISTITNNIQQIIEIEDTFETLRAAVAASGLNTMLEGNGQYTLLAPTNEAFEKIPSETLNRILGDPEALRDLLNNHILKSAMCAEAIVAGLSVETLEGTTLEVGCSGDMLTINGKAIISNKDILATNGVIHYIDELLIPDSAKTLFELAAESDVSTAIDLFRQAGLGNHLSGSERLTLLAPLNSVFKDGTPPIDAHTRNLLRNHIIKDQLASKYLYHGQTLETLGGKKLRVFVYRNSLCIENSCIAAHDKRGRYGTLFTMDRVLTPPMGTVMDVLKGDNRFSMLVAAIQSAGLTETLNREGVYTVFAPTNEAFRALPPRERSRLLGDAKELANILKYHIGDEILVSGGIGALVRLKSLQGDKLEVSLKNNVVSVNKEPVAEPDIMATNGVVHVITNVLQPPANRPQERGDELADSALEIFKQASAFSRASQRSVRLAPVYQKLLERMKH", "log2 fold change": 0.026}, {"target": "STARD3NL (UniProt O95772)", "log2 fold change": 0.014}, {"target": "TJP1 (UniProt Q07157)", "log2 fold change": -0.033}, {"target": "TANGO6 (UniProt Q9C0B7)", "sequence (Q9C0B7 whole entry, looked up)": "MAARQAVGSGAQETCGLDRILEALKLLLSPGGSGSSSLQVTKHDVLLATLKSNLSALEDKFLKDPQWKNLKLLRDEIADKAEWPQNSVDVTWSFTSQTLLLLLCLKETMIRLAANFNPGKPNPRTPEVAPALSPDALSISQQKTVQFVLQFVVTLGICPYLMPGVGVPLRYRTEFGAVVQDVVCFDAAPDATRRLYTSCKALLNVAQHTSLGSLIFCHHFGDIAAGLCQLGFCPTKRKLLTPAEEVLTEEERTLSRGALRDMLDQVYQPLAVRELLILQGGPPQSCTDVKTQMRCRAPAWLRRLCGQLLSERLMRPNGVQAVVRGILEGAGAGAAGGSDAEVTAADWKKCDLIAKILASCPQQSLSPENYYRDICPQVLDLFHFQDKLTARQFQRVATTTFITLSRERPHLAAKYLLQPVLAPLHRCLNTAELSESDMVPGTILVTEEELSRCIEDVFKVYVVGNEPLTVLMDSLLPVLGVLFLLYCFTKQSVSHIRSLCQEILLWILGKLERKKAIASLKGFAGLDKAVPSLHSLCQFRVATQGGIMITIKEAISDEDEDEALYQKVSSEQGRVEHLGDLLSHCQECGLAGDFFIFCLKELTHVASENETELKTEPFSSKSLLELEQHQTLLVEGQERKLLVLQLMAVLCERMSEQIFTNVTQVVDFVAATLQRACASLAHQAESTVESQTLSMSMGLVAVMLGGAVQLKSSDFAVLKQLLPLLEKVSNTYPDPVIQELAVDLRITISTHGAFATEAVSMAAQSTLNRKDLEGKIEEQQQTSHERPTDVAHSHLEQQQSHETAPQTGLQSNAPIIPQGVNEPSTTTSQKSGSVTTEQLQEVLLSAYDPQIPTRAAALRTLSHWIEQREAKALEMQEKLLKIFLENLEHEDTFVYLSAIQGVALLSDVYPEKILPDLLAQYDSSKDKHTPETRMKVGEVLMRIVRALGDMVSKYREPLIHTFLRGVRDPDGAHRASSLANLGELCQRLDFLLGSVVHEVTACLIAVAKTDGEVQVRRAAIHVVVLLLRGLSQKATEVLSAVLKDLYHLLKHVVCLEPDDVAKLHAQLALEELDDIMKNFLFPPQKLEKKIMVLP", "log2 fold change": -0.117}, {"target": "TANK (UniProt Q92844)", "sequence (Q92844 whole entry, looked up)": "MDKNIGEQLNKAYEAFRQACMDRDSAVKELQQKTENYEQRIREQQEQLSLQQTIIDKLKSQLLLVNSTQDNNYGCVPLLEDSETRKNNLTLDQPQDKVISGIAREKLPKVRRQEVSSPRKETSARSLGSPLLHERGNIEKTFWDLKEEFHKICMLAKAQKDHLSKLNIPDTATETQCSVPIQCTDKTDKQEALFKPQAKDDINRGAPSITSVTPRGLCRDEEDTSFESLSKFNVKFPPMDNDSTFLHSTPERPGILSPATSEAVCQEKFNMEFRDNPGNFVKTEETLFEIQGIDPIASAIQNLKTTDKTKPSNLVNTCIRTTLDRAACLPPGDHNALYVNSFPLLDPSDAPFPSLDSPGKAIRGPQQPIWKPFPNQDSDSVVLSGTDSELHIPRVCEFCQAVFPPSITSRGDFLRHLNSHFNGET", "log2 fold change": -0.035}, {"target": "SRC isoform 2 (UniProt P12931)", "log2 fold change": -0.018}, {"target": "SUOX (UniProt P51687)", "log2 fold change": 0.123}, {"target": "SNRNP40 (UniProt Q96DI7)", "log2 fold change": -0.016}, {"target": "SNX11 (UniProt Q9Y5W9)", "log2 fold change": 0.069}, {"target": "TIMM13 (UniProt Q9Y5L4)", "sequence (Q9Y5L4 whole entry, looked up)": "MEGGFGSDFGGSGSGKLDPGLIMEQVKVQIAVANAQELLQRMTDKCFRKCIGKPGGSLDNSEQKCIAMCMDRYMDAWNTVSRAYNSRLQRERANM", "log2 fold change": -0.031}, {"target": "TATDN2 (UniProt Q93075)", "log2 fold change": -0.006}, {"target": "SRSF9 (UniProt Q13242)", "log2 fold change": -0.094}, {"target": "SMCHD1 (UniProt A6NHR9)", "log2 fold change": -0.268}, {"target": "SP3 (UniProt Q02447)", "log2 fold change": -0.129}, {"target": "TBC1D20 isoform 3 (UniProt Q96BZ9)", "log2 fold change": 0.02}, {"target": "SYK (UniProt P43405)", "log2 fold change": -0.192}, {"target": "TIMM29 (UniProt Q9BSF4)", "log2 fold change": -0.202}, {"target": "SMARCE1 (UniProt Q969G3)", "sequence (Q969G3 whole entry, looked up)": "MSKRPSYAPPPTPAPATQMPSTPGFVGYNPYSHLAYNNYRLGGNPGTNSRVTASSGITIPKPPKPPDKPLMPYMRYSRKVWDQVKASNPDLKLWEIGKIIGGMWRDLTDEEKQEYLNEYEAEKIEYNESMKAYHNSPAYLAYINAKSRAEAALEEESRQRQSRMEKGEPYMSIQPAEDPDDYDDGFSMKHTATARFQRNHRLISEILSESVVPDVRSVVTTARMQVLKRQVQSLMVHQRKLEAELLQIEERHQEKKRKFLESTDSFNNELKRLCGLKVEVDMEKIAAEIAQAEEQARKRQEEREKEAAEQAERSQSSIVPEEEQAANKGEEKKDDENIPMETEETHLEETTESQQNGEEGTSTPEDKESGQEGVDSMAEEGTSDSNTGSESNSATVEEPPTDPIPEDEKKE", "log2 fold change": -0.29}, {"target": "SRSF6 (UniProt Q13247)", "log2 fold change": -0.082}, {"target": "SRSF4 (UniProt Q08170)", "sequence (Q08170 whole entry, looked up)": "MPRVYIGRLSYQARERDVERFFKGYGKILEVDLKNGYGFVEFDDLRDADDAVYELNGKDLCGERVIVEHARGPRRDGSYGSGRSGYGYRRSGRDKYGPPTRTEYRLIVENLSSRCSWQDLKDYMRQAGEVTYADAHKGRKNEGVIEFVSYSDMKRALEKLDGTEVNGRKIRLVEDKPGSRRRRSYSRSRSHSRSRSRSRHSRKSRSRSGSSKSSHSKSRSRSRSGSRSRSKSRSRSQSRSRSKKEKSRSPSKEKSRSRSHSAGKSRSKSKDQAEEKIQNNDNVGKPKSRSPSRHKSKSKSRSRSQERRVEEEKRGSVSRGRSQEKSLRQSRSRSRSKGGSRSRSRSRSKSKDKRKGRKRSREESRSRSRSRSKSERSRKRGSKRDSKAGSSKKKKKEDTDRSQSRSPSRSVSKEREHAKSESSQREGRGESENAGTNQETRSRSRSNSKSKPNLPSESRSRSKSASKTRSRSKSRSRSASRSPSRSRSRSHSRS", "log2 fold change": -0.306}, {"target": "SULT1A1 (UniProt P50225)", "log2 fold change": -0.077}, {"target": "SLC27A4 (UniProt Q6P1M0)", "sequence (Q6P1M0 whole entry, looked up)": "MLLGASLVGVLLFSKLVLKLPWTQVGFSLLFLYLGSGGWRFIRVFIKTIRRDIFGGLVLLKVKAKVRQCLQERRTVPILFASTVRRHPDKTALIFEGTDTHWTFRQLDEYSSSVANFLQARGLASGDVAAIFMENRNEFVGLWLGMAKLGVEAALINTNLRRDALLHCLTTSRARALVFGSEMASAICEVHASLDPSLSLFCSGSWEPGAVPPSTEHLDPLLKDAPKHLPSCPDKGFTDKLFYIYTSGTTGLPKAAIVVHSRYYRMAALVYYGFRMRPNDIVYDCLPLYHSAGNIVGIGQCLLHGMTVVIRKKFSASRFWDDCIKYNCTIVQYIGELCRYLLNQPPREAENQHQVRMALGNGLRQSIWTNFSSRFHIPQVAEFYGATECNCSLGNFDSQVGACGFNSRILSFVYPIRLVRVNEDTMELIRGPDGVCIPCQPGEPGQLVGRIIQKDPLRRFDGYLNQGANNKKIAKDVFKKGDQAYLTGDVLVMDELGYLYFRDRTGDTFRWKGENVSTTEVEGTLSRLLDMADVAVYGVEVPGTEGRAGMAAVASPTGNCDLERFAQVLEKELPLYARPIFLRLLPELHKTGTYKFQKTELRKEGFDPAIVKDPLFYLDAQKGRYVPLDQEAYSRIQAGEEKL", "log2 fold change": -0.042}, {"target": "SSB (UniProt P05455)", "sequence (P05455 whole entry, looked up)": "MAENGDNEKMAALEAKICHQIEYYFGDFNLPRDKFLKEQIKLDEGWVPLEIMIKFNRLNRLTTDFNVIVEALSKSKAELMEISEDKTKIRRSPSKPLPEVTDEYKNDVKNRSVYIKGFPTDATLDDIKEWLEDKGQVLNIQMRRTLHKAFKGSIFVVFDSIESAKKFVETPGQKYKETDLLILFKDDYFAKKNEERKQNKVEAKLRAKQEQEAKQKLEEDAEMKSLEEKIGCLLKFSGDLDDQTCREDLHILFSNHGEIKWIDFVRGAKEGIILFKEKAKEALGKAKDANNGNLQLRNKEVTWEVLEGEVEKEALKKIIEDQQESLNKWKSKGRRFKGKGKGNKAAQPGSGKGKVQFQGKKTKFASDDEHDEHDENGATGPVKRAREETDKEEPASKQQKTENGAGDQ", "log2 fold change": -0.006}, {"target": "TLK2 isoform 2 (UniProt Q86UE8)", "sequence (Q86UE8 whole entry, looked up)": "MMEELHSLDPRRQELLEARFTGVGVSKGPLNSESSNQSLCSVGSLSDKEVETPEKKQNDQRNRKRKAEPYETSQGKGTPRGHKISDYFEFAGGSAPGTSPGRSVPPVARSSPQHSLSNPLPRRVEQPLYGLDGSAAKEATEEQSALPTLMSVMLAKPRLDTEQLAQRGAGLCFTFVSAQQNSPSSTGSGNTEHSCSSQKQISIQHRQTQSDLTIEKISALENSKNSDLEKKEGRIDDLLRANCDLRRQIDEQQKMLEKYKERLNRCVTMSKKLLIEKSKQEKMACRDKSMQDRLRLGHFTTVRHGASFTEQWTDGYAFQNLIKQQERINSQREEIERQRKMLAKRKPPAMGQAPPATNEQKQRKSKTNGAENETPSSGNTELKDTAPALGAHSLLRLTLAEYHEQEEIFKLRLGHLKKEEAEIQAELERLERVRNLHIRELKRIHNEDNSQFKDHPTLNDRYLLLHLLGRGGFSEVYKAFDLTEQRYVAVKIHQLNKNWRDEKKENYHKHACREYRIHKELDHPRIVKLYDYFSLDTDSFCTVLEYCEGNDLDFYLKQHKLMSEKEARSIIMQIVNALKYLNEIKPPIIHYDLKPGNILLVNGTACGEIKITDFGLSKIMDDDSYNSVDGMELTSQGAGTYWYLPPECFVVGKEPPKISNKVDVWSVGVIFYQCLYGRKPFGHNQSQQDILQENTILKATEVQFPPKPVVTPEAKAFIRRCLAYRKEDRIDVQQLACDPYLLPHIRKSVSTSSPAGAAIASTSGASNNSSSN", "log2 fold change": 0.035}, {"target": "STK11IP (UniProt Q8N1F8)", "log2 fold change": -0.248}]}]}
